From PubChem BioAssay
miR-21 act: qHTS Assay for Modulators of miRNAs and/orActivators of miR-21. HeLa miR-21 FLuc reporter, luciferase, 48 h. Potency, µM (series often up to 38.3 µM), for the others: at the top dose activity change, positive = activation, usual class: activators. 340,000 tested, under 10 active. AID 2288, 2010;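 further: % of control where 0% means no effect; miR-21 action dims this reporter so a rising signal means less miR-21 action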
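HeLa cells endogenously expressing miR-21, stably carrying CMV-driven firefly luciferase with a downstream miR-21 binding site, 2000 cells/well. Titrations up to approximately 40 uM, 48 hours; luciferase luminescence read.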
TDP1 cell CPT: qHTS for Inhibitors of human tyrosyl-DNA phosphodiesterase 1 (TDP1): qHTS in cells in presence of CPT. hit rate 12% among 420,000. Potency, µM (titrated, usually from 46.2 µM), for inactives: at the top dose activity change, negative = growth inhibition, usual class: inhibitors. chicken DT40 Tdp1-/-;hTDP1 cells + 20 nM CPT, ATP luminescence, 48 h; further: potency means the concentration at half of the fitted maximal effect; on the % scale 0 is the no-effect control and ±100 the full control effect; nearly all actives have a fitted effect of over 55% in size
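Chicken DT40 Tdp1-/- cells complemented with human TDP1, 400 cells/well, exposed to compounds plus 20 nM camptothecin for at least 48 h at 37 C; viability read as ATP content by CellTiter-Glo luminescence.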
uPA generation: qHTS for Inhibitors of Cell Surface uPA Generation | cell surface uPA generation assay, qHTS | Potency, µM (highest dose often 38.3 µM), for inactives: at the highest dose activity change, negative = inhibition, usual class: inhibitors | hit rate 0.31% among 330,000 | AID 540303, 2011; active means well fitted inhibition curve with a large enough effect; inconclusive means small, poorly fitted or top-dose-only effect; inactive means no such curve, though single readings can be large or run the other way; tested in mouse RAW 264.7 cells; further: potency means the concentration at half of the fitted maximal effect; on the % scale 0 is the no-effect control and ±100 the full control effect; nearly all actives have a fitted effect of over 55% in size
TDP1 cell noCPT: qHTS for Inhibitors of human tyrosyl-DNA phosphodiesterase 1 (TDP1): qHTS in cells in absence of CPT; DT40 Tdp1-/- hTDP1 cells, no CPT, ATP luminescence, 48 h; Potency, µM (top dose mostly 46.2 µM), inactives show at the top dose activity change, negative = growth inhibition, hits mostly inhibitors; hit rate 15% among 420,000; further: potency means the concentration at half of the fitted maximal effect; on the % scale 0 is the no-effect control and ±100 the full control effect; nearly all actives have a fitted effect of over 55% in size
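Luminescent ATP content (CellTiter-Glo) served as the growth readout. Knockout chicken DT40 cells expressing human TDP1 were exposed to compounds without camptothecin for a minimum 48 hr at 37 °C.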
TDP1 block: qHTS Assay for Inhibitors of Tyrosyl-DNA Phosphodiesterase (TDP1); hit rate 0.28% among 350,000; Potency, µM (highest dose often 130 µM), for the others: at the highest dose activity change, negative = inhibition, most hits filed as inhibitors; recombinant TDP1, AlphaScreen DNA substrate cleavage; further: potency means the concentration at half of the fitted maximal effect; on the % scale 0 is the no-effect control and ±100 the full control effect; nearly all actives have a fitted effect of over 40% in size
Target sequence (Q9NUW8 whole entry, looked up): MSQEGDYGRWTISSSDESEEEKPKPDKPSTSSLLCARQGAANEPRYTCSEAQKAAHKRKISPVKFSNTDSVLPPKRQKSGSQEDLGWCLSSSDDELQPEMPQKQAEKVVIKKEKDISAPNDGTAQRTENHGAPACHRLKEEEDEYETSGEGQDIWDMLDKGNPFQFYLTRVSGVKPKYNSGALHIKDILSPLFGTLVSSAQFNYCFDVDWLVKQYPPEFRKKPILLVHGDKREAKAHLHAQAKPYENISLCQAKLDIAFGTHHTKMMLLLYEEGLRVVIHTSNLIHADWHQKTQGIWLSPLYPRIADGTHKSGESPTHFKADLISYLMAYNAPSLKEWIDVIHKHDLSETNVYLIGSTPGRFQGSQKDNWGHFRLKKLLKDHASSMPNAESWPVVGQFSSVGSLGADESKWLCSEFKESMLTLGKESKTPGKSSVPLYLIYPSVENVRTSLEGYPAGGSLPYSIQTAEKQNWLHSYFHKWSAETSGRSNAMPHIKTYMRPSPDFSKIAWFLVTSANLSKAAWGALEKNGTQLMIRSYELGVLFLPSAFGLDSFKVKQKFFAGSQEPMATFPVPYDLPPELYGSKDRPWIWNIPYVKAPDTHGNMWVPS
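Compounds were preincubated with Tdp1 (1 nM final) for 15 min at room temperature before substrate (15 nM final) started a 5 min reaction; beads (10 ug/ml final) were then added for 10 min before AlphaScreen detection.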
The depositor's hits bear a star; [ ] = dose if it differs, or a comment. Only some compounds are listed: those with a hit (about 16% of all), similar ones and a draw of the others. Unless noted, the call rests on the fitted dose curve; in most records, active means well fitted curve in the direction sought with a large enough effect; inconclusive means small, poorly fitted or top-dose-only effect, or another doubt; inactive means no such curve, though single readings can be large; an effect the other way counts as inactive or inconclusive.

What do the screens show for `COC(=O)C1=C(c2ccc(C(C)=O)cc2)C[C@@H]2CC[C@H]1N2C(=O)NCC1CC1`?
TDP1 cell CPT: -7%; uPA generation: 7%; TDP1 cell noCPT: -10%; TDP1 block: 1%

Results for COC(=O)C1=C(c2cccc(OC)c2OC)C[C@@H]2CC[C@H]1N2C(=O)NC1CCCCC1 ?
TDP1 cell CPT: -23%; uPA generation: -6%; TDP1 cell noCPT: inconclusive

Results for CCCC(=O)NC1=C(N2CC2)C(=O)C(NC(=O)CCC)=C(N2CC2)C1=O ?
TDP1 cell CPT: 0.82µM*; uPA generation: -13%; TDP1 cell noCPT: 1.6µM*

Results for NC1C[C@H]1c1ccccc1 (stereo partly specified) ?
TDP1 cell CPT: -12%; TDP1 cell noCPT: -5%; TDP1 block: -11%[56.1 µM]

What do the screens show for `COC1C(O)C(C)OC(OC2C(Oc3cccc4c(O)c5c(=O)oc6ccc(C)c7c(=O)oc(c34)c5c67)OC(C)C(O)C2O)C1O` (stereo unspecified)?
TDP1 cell CPT: 0.82µM*; uPA generation: -4%; TDP1 cell noCPT: 0.82µM*

What do the screens show for `CCCSc1cc(OC)c(CCN)cc1OC`?
TDP1 cell CPT: 1.8µM*; TDP1 cell noCPT: 2.9µM*

Results for Cc1ccc(/C=C2\C(=O)NC(=O)N(Cc3ccccc3Cl)C2=O)o1 ?
miR-21 act: -7%; TDP1 cell CPT: inconclusive; uPA generation: -9%; TDP1 cell noCPT: inconclusive; TDP1 block: 1%

What do the screens show for `CN(C(=O)Oc1ccc(C(=O)c2ccc(Cl)cc2)cc1)c1ccccc1`?
miR-21 act: -5%; TDP1 cell CPT: 23µM*; uPA generation: -3%; TDP1 cell noCPT: 16µM*; TDP1 block: -5%

What do the screens show for `C/C(=N\N1CCCCCC1)c1c(O)n(-c2ccc(Cl)cc2)c(=O)[nH]c1=O`?
miR-21 act: -4%; TDP1 cell CPT: inconclusive; uPA generation: 2%; TDP1 cell noCPT: 21µM*; TDP1 block: -3%

How did CN(C)C1C(=O)C(C(N)=O)=C(O)C2(O)C(=O)C3=C(O)c4c(O)cccc4C(C)(O)C3C(O)C12 (stereo unspecified) do in these assays?
miR-21 act: 5%; TDP1 cell CPT: 10µM*; uPA generation: 23%; TDP1 cell noCPT: 7.3µM*

Results for O=C1NC(=O)C2(Cc3ccccc3N3CCOCC32)C(=O)N1c1ccccc1 (stereo unspecified) ?
miR-21 act: 19%; TDP1 cell CPT: inconclusive; TDP1 cell noCPT: inconclusive; TDP1 block: 2%

Results for CC1=CC(C)CC(C)OC(=O)CC(c2ccc(O)cc2)NC(=O)C(Cc2c(Br)[nH]c3ccccc23)N(C)C(=O)C(C)NC(=O)C(C)C1 (stereo unspecified) ?
TDP1 cell CPT: 0.026µM*; uPA generation: -11%; TDP1 cell noCPT: 0.015µM*

How did O=C(OCc1cc(=O)n2nc(C3CC3)sc2n1)c1ccc(NC(=O)c2ccccc2Cl)cc1 do in these assays?
miR-21 act: inconclusive; TDP1 cell CPT: inconclusive; TDP1 cell noCPT: 7.3µM*; TDP1 block: 1%

Results for CC1(C)CC(=O)c2cc(OCC(=O)N3CCN(Cc4ccccc4)CC3)ccc2O1 ?
miR-21 act: -1%; TDP1 cell CPT: 7%; uPA generation: 0%; TDP1 cell noCPT: -3%; TDP1 block: 3%

How did C[C@@H]([C@@H](O)c1ccccc1)N(C)C(=O)Cc1ccccc1 do in these assays?
TDP1 cell CPT: 7%; uPA generation: 3%; TDP1 cell noCPT: -15%

Results for C1=CC(Cc2cncs2)c2ccccc21 (stereo unspecified) ?
TDP1 cell CPT: 7%; uPA generation: 1%; TDP1 cell noCPT: 3%; TDP1 block: 0%

What do the screens show for `Nc1ncnc2c1ncn2[C@@H]1O[C@H](COP(=O)(O)CP(=O)(O)O)[C@@H](O)[C@H]1O`?
TDP1 cell CPT: 4.1µM*; uPA generation: inconclusive; TDP1 cell noCPT: inconclusive; TDP1 block: 2%

Results for COc1ccccc1N1CCN(Cc2cc(C)c(C)cc2O)CC1 ?
miR-21 act: 14%; TDP1 cell CPT: 23µM*; uPA generation: 1%; TDP1 cell noCPT: 21µM*; TDP1 block: 0%

Results for Cn1cccc1/C=C1\C(=O)NC(=O)N(Cc2ccco2)C1=O ?
miR-21 act: 7%; TDP1 cell CPT: 9.2µM*; uPA generation: inconclusive; TDP1 cell noCPT: inconclusive; TDP1 block: 18µM*

How did CCCCCCn1c(=O)c(C(=O)Nc2ncccc2C)c(O)c2ccccc21 do in these assays?
miR-21 act: 14%; TDP1 cell CPT: 4.1µM*; uPA generation: inconclusive; TDP1 cell noCPT: 1.6µM*

What do the screens show for `CCN(Cc1ccc(Cl)nc1)/C(=C/[N+](=O)[O-])NC`?
TDP1 cell CPT: 15%; TDP1 cell noCPT: -17%

Results for C[C@]12CC[C@@H](O)CC1=CC(=O)C1C2CC[C@]2(C)C(=O)CCC12 (stereo partly specified) ?
TDP1 cell CPT: inconclusive; uPA generation: 3%; TDP1 cell noCPT: inconclusive; TDP1 block: 1%

How did CC12CC3CC(C)(C1)CC(N)(C3)C2 do in these assays?
miR-21 act: 0%; TDP1 cell CPT: -35%; uPA generation: -26%; TDP1 cell noCPT: inconclusive; TDP1 block: 9%[56.1 µM]

Results for C/C(=N\Nc1ccccc1)c1c(O)n(Cc2ccccc2)c(=O)[nH]c1=O ?
miR-21 act: 9%; TDP1 cell CPT: 15µM*; uPA generation: -1%; TDP1 cell noCPT: inconclusive; TDP1 block: 3%

What do the screens show for `CCC(=O)c1c(O)n(C2CCCCCC2)c(=O)[nH]c1=O`?
miR-21 act: -10%; TDP1 cell CPT: 6.5µM*; uPA generation: 7%; TDP1 cell noCPT: 16µM*; TDP1 block: 2%

What do the screens show for `O=C(NC(=O)c1ccccc1Cl)Nc1ccc(OC(F)(F)F)cc1`?
TDP1 cell CPT: -13%; TDP1 cell noCPT: -5%

Results for NC(CCCCCP(=O)(O)O)C(=O)O (stereo unspecified) ?
TDP1 block: 9%[56.1 µM]

What do the screens show for `CCOC(=O)C1(c2ccccc2)CCN(CC(=O)Nc2ccc(C)cc2)CC1`?
miR-21 act: 5%; TDP1 cell CPT: inconclusive; uPA generation: 6%; TDP1 cell noCPT: inconclusive

How did COC(=O)C1=C(c2ccc3ccccc3c2)C[C@@H]2CC[C@H]1N2C(=O)NCC1CC1 do in these assays?
TDP1 cell CPT: 12µM*; uPA generation: -7%; TDP1 cell noCPT: 9.2µM*; TDP1 block: 1%

Results for Cc1nc2c(-c3ccc(F)cc3)c(C)nn2c(C)c1CCC(=O)N1CCC2(CC1)OCCO2 ?
miR-21 act: 2%; TDP1 cell CPT: 1%; uPA generation: 4%; TDP1 cell noCPT: -13%; TDP1 block: 7%
